Measured values as given in PubChem BioAssay (NCATS).
Records with an inconclusive call do not appear. Active and inactive are the calls of the source. Calls come from the whole dose curve; as a rule, active = well fitted inhibition curve with a large enough effect; inconclusive = small, poorly fitted or top-dose-only effect; inactive = flat fitted curve, though single readings scatter.

What was measured:
Experiment in all cases: qHTS profiling for inhibitors of Plasmodium falciparum proliferation (AID 504749); note: nearly all actives have a fitted effect of over 60% in size
Details in all cases: P. falciparum in erythrocytes, SYBR Green DNA, 72 h
CP194 = tested on: CP194
Method in brief: (§1)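 SYBR Green fluorescence (ex 485 nm, em 535 nm) reports parasite DNA after 72 h compound exposure of infected red cells at 0.3% parasitemia, 2.5% hematocrit; signal normalized to 0.29 uM artemisinin and vehicle wells.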

CP201 = tested on: CP201
Method in brief: as §1

CP203 = tested on: CP203
Method in brief: as §1

CP211 = tested on: CP211
Method in brief: as §1

CP215 = tested on: CP215
Method in brief: as §1

CP217 = tested on: CP217
Method in brief: as §1

CP237 = tested on: CP237
Method in brief: as §1

CP238 = tested on: CP238
Method in brief: as §1

CP247 = tested on: CP247
Method in brief: as §1

CP250 = tested on: CP250
Method in brief: as §1

Measured: Potency
Potency is the fitted concentration of half-maximal effect.

CC(=O)O[C@H]1C(=O)[C@@]2(C)[C@H]([C@H](OC(=O)c3ccccc3)[C@]3(O)C[C@H](OC(=O)[C@H](O)[C@@H](NC(=O)c4ccccc4)c4ccccc4)C(C)=C1C3(C)C)[C@]1(OC(C)=O)CO[C@@H]1C[C@@H]2O
active: CP194 0.675 µM | CP201 0.953 µM | CP203 0.849 µM | CP211 0.478 µM | CP215 1.35 µM | CP217 0.562 µM | CP237 0.708 µM | CP238 0.251 µM | CP247 0.355 µM | CP250 0.708 µM

CC[C@]1(O)CC2CN(CCc3c([nH]c4ccccc34)[C@@](C(=O)OC)(c3cc4c(cc3OC)N(C)[C@H]3[C@@](O)(C(=O)OC)[C@H](OC(C)=O)[C@]5(CC)C=CCN6CC[C@]43[C@@H]65)C2)C1 (stereo not given in full)
active: CP194 3.01 µM | CP201 4.78 µM | CP203 4.26 µM | CP211 1.51 µM | CP215 2.13 µM | CP217 3.98 µM | CP237 0.158 µM | CP238 3.16 µM | CP247 0.355 µM | CP250 3.55 µM
